Measurements reported in the supplement of paper PMC4962491.
± gives the standard deviation of the averaged measurements.

Test system: FaDu
Test: mitochondrial oxygen consumption rate normalised to cell number, Z score vs plate DMSO wells; higher = higher oxygen consumption (negative = OCR reduction)
Details: treatment time 24 h, assay medium: 5 mM glucose, 5 mM pyruvate, 4 mM glutamine
Experimental: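 Secondary screen: FaDu cells were incubated 24 h with the top 130 primary hits at 0.08, 0.4, 2 or 10 uM. Mitochondrial-specific OCR (basal minus antimycin A) was measured on a Seahorse XF96 in medium with 5 mM glucose, 5 mM pyruvate and 4 mM glutamine and normalised to Hoechst cell number. OCR score = (OCR - mean of plate DMSO wells) / SD of plate DMSO wells. Three repeats.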
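Note: compound exposure in DMEM (4 mM L-glutamine, 5 mM glucose), antimycin A injected at 2 µM after the basal reading and its residual OCR subtracted from basal.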

Row | SMILES | mitochondrial oxygen consumption rate normalised (0.08 µM) | mitochondrial oxygen consumption rate normalised (0.4 µM) | mitochondrial oxygen consumption rate normalised (2 µM) | mitochondrial oxygen consumption rate normalised (10 µM)
1 | CC(C(O)c1ccc(O)cc1)N1CCC(Cc2ccccc2)CC1 (stereo unspecified) | 0.382 ± 1.5 | 0.565 ± 0.59 | -0.938 ± 1.3 | 0.802 ± 0.91
2 | S=c1[nH]cnc2nc[nH]c12 | 0.147 ± 1.5 | 0.888 ± 1.4 | -2.8 ± 1.2 | -2.54 ± 0.98
3 | CCN(CC)CCCC(C)Nc1c2ccc(Cl)cc2nc2ccc(OC)cc12 (stereo unspecified) | -0.58 ± 1.2 | 0.524 ± 1.1 | -2.47 ± 1.1 | 
4 | Cc1c2oc3c(C)ccc(C(=O)N[C@@H]4C(=O)N[C@H](C(C)C)C(=O)N5CCC[C@H]5C(=O)N(C)CC(=O)N(C)[C@@H](C(C)C)C(=O)O[C@@H]4C)c3nc-2c(C(=O)N[C@@H]2C(=O)N[C@H](C(C)C)C(=O)N3CCC[C@H]3C(=O)N(C)CC(=O)N(C)[C@@H](C(C)C)C(=O)O[C@@H]2C)c(N)c1=O | -3.2 ± 1.3 | -7.48 ± 0.36 | -9.57 ± 0.5 | 
5 | CNC(=O)c1cc(Oc2ccc(NC(=O)Nc3ccc(Cl)c(C(F)(F)F)c3)cc2)ccn1 | -1.33 ± 0.69 | -0.411 ± 0.42 | -1.86 ± 0.2 | -12.1 ± 0.9
6 | CCCCCCCCCCCCCCCC[N+](C)(C)C | 0.46 ± 0.86 | -0.326 ± 1 | -10.1 ± 0.48 | 
7 | CCCCCCc1ccc(O)cc1O.Nc1c2ccccc2nc2ccccc12 | -0.393 ± 1.3 | -0.59 ± 2.2 | -2.14 ± 1.1 | -6.38 ± 0.68
8 | COc1ccc2cc3[n+](cc2c1OC)CCc1cc2c(cc1-3)OCO2 | -0.246 ± 0.98 | -0.535 ± 0.76 | -6.29 ± 0.22 | -13.55 ± 0.13
9 | CC(COc1ccccc1)NC(C)C(O)c1ccc(O)cc1 (stereo unspecified) | 0.276 ± 1.4 | 1.57 ± 0.3 | 0.21 ± 1.1 | 0.099 ± 1
10 | c1ccc2c(c1)CCCC2C1=NCCN1 (stereo unspecified) | -1.42 ± 2.7 | -0.536 ± 1.1 | -0.793 ± 1 | -0.259 ± 1
11 | COc1cccc2c1C(=O)c1c(O)c3c(c(O)c1C2=O)C[C@@](O)(C(=O)CO)C[C@@H]3O[C@H]1C[C@H](N)[C@@H](O)[C@H](C)O1 | -0.0709 ± 0.37 | 1.4 ± 1 | 1.18 ± 1.4 | 1.58 ± 2.4
12 | C[C@@H]1O[C@@H](OC[C@H]2O[C@@H](Oc3c(-c4ccc(O)c(O)c4)oc4cc(O)cc(O)c4c3=O)[C@H](O)[C@@H](O)[C@@H]2O)[C@H](O)[C@H](O)[C@H]1O | 0.0147 ± 1.7 | 1.67 ± 0.68 | -0.481 ± 2.6 | 1.74 ± 2.4
13 | CC[C@@]1(O)C(=O)OCc2c1cc1n(c2=O)Cc2cc3c(CN(C)C)c(O)ccc3nc2-1 |  |  | -1.46 ± 1.6 | 
14 | CCC(C)n1ncn(-c2ccc(N3CCN(c4ccc(OCC5COC(Cn6cncn6)(c6ccc(Cl)cc6Cl)O5)cc4)CC3)cc2)c1=O (stereo unspecified) | 0.265 ± 1.4 | 1.4 ± 0.68 | -0.554 ± 1.1 | -4.35 ± 1.6
15 | Cc1cc(CC(C)CC(C)(C)C)n(O)c(=O)c1 (stereo unspecified) | 0.0907 ± 1.2 | 0.402 ± 0.1 | -4.87 ± 1.5 | 
16 | COc1cc([C@@H]2c3cc4c(cc3[C@@H](O[C@@H]3O[C@@H]5CO[C@@H](c6cccs6)O[C@H]5[C@H](O)[C@H]3O)[C@H]3COC(=O)[C@H]23)OCO4)cc(OC)c1O [Teniposide] | 0.487 ± 1.3 | 0.0174 ± 0.54 |  | 
17 | CCCCCC(=O)O[C@]1(C(C)=O)CC[C@H]2[C@@H]3CCC4=CC(=O)CC[C@]4(C)[C@H]3CC[C@@]21C | 0.448 ± 1.4 | 0.998 ± 0.5 | 0.00301 ± 1.9 | -3.48 ± 1.8
18 | Nc1c2ccccc2nc2ccccc12 | -1.04 ± 0.95 | -0.393 ± 0.47 | -2.4 ± 0.075 | -9.41 ± 0.65
19 | CC[n+]1c(-c2ccccc2)c2cc(N)ccc2c2ccc(N)cc21 | -0.559 ± 1.1 | -1.04 ± 0.79 | -3.43 ± 2.4 | -6.28 ± 1.8
20 | CCN(CC)CCOC(=O)C(c1ccccc1)C1CCCCC1 (stereo unspecified) | 0.349 ± 1.2 | 1.06 ± 1 | 1.23 ± 0.9 | 1.37 ± 1.6
21 | COc1cc([C@@H]2c3cc4c(cc3[C@@H](O[C@@H]3O[C@@H]5CO[C@@H](c6cccs6)O[C@H]5[C@H](O)[C@H]3O)[C@H]3COC(=O)[C@H]23)OCO4)cc(OC)c1O |  |  | -7.82 ± 1.4 | 
22 | Nc1nc2[nH]cnc2c(=S)[nH]1 | -1.04 ± 1.9 | -0.865 ± 0.14 | -5.57 ± 0.33 | -5.01 ± 1.4
23 | CCCCCCCCCCCCC[N+](C)(C)Cc1ccccc1 | -1.59 ± 1.3 | -3.65 ± 1.3 | -11.5 ± 0.21 | 
24 | COc1ccc(C[C@H](N)C(=O)N[C@H]2[C@@H](O)[C@H](n3cnc4c(N(C)C)ncnc43)O[C@@H]2CO)cc1 | -1.29 ± 1.7 | -0.131 ± 0.75 | -3.4 ± 2.1 | 
25 | Clc1ccc(COC(Cn2ccnc2)c2ccc(Cl)cc2Cl)cc1 (stereo unspecified) | 0.524 ± 0.89 | 0.994 ± 1.6 | 0.111 ± 1.5 | -4.62 ± 1.4
26 | CC(C)OC(=O)C(C)(C)Oc1ccc(C(=O)c2ccc(Cl)cc2)cc1 | -0.014 ± 0.66 | 1.08 ± 0.7 | 0.455 ± 1.1 | -2.82 ± 2.6
27 | CCc1c2c(nc3ccc(OC(=O)N4CCC(N5CCCCC5)CC4)cc13)-c1cc3c(c(=O)n1C2)COC(=O)[C@]3(O)CC | 0.871 ± 0.77 | 1.67 ± 1.4 | 1.27 ± 0.31 | -4.72 ± 1
28 | CC(C)(C)CC(C)(C)c1ccc(OCCOCC[N+](C)(C)Cc2ccccc2)cc1 | -0.0571 ± 1.2 | 0.0149 ± 0.7 | -6.66 ± 0.41 | -13 ± 0.41

Row | SMILES | mitochondrial oxygen consumption rate normalised (0.08 µM) | mitochondrial oxygen consumption rate normalised (0.4 µM) | mitochondrial oxygen consumption rate normalised (2 µM) | mitochondrial oxygen consumption rate normalised (10 µM)
29 | C[n+]1cc2c3c(ccc2c2ccc4cc5c(cc4c21)OCO5)OCO3 | 0.385 ± 0.96 | 0.59 ± 0.68 | -0.66 ± 2.1 | -3.47 ± 3.3
30 | CCCCCCCCCCCCCCCCCCCCCCO | 0.402 ± 1.5 | 0.592 ± 1.3 | 0.538 ± 0.35 | -0.999 ± 1.9
31 | CCc1cc(Cl)c(OC)c(C(=O)NC[C@@H]2CCCN2CC)c1O | 0.346 ± 0.99 | 1.18 ± 0.45 | 0.712 ± 2.1 | 0.556 ± 2.2
32 | NS(=O)(=O)c1cc2c(cc1Cl)N=CNS2(=O)=O | -0.245 ± 2.1 | 0.722 ± 0.73 | 0.0559 ± 1.2 | 0.507 ± 1.1
33 | CCN(CC)C(=O)c1cccnc1 | 0.606 ± 0.97 | -0.942 ± 0.098 | -1.02 ± 1.1 | -1.48 ± 0.69
34 | C=CCOC(Cn1ccnc1)c1ccc(Cl)cc1Cl (stereo unspecified) | -0.655 ± 2.4 | 0.416 ± 2.9 | -0.3 ± 1.2 | -0.245 ± 0.57
35 | Oc1c(Br)cc(Br)c2cccnc12 | 0.816 ± 1.4 | 1.29 ± 1 | -0.243 ± 2.5 | -3.74 ± 2
36 | CO[C@H]1C[C@H](O[C@H]2[C@H](C)O[C@@H](O[C@@H]3/C(C)=C/C[C@@H]4C[C@@H](C[C@]5(C=C[C@H](C)[C@@H](C6CCCCC6)O5)O4)OC(=O)[C@@H]4C=C(C)[C@@H](O)[C@H]5OC/C(=C\C=C\[C@@H]3C)[C@]54O)C[C@@H]2OC)O[C@@H](C)[C@@H]1O | 0.113 ± 1.2 | 1.33 ± 0.39 | -0.504 ± 1.2 | -2.82 ± 1.1
37 | Cc1cc(=O)[nH]c(=S)[nH]1 | -1.18 ± 0.93 | -0.337 ± 0.83 | -1.08 ± 0.99 | 0.503 ± 0.66
38 | COc1cc(NS(C)(=O)=O)ccc1Nc1c2ccccc2nc2ccccc12 | -0.738 ± 1.7 | 1.51 ± 1.1 | -1.58 ± 0.81 | -5.19 ± 1.7
39 | CCCCC(CC)CN=C(N)N=C(N)NCCCCCCNC(N)=NC(N)=NCC(CC)CCCC (stereo unspecified) | -1.69 ± 0.36 | 1.12 ± 0.29 | -0.611 ± 2 | -10.4 ± 0.54
40 | CCCCC(CC)CN1CN(CC(CC)CCCC)CC(C)(N)C1 (stereo unspecified) | 1.53 ± 1.5 | 0.568 ± 0.56 | 0.773 ± 1.7 | -5.24 ± 1.7
41 | O=c1cc[nH]c(=S)[nH]1 | -0.646 ± 1.9 | 1.11 ± 0.98 | -0.279 ± 2.5 | 0.14 ± 2.1
42 | COc1cc(O)c(C(=O)c2ccccc2)cc1S(=O)(=O)O | 0.104 ± 1.6 | 1.17 ± 0.81 | -0.346 ± 2.5 | -1.77 ± 1
43 | CCOC(=O)CCC(=O)O[C@H]1[C@H](O[C@@H]2[C@@H](C)[C@H](O[C@H]3C[C@@](C)(OC)[C@@H](O)[C@H](C)O3)[C@@H](C)C(=O)O[C@H](CC)[C@@](C)(O)[C@H](O)[C@@H](C)C(=O)[C@H](C)C[C@@]2(C)O)O[C@H](C)C[C@@H]1N(C)C | -0.00592 ± 1.6 | 0.83 ± 0.89 | -0.161 ± 1.9 | 1.22 ± 0.77
44 | C[n+]1c2cc(N)ccc2cc2ccc(N)cc21 | 0.662 ± 0.73 | -1.94 ± 0.8 | -5.7 ± 0.82 | -12.3 ± 0.21
45 | N=C(N)NC(=N)NCCc1ccccc1 | 0.684 ± 1.6 | 0.605 ± 0.9 | -0.479 ± 0.84 | -5.11 ± 1.6
46 | CN(C)CCCN1c2ccccc2CCc2ccccc21 | -0.638 ± 1.5 | -0.388 ± 0.95 | -0.981 ± 1.9 | -0.576 ± 1.4
47 | CN1[C@@H]2CC[C@H]1C[C@@H](OC(=O)c1c[nH]c3ccccc13)C2 | 0.168 ± 1.4 | 1.48 ± 0.79 | -0.138 ± 1.6 | -1.06 ± 2.5
48 | Cc1cc(C2CCCCC2)n(O)c(=O)c1 | -0.736 ± 1.4 | 1.35 ± 1 | -3.51 ± 0.86 | -3.81 ± 1.9
49 | C=C1CC[C@H](O)C/C1=C/C=C1\CCC[C@]2(C)[C@@H]([C@H](C)/C=C/[C@H](C)C(C)C)CC[C@@H]12 | -1.49 ± 2.4 | -0.211 ± 0.41 | -1.83 ± 1.7 | -2.44 ± 1.9
50 | CCN(CC)CCCC(C)Nc1ccnc2cc(Cl)ccc12 (stereo unspecified) | 0.223 ± 1.1 | 1.56 ± 0.35 | -0.792 ± 0.8 | 0.482 ± 1.1
51 | N=C(NCCCCCCNC(=N)NC(=N)Nc1ccc(Cl)cc1)NC(=N)Nc1ccc(Cl)cc1 | 0.00962 ± 0.9 | 1.64 ± 0.46 | -0.184 ± 0.7 | -7.98 ± 0.44
52 | Nc1nc(Cl)nc2c1ncn2[C@H]1C[C@H](O)[C@@H](CO)O1 [Cladribine] | 0.0971 ± 0.62 | 1.11 ± 0.78 | 0.797 ± 2 | -0.553 ± 2.5
53 | N=C(N)c1ccc(OCCCCCOc2ccc(C(=N)N)cc2)cc1 | 0.754 ± 1.1 | -0.0335 ± 0.92 | -2.03 ± 2.2 | -6.65 ± 1.6
54 | CC(=O)Oc1ccccc1C(=O)Nc1ncc([N+](=O)[O-])s1 | 0.233 ± 1.2 | 1.38 ± 0.59 | 1.82 ± 0.7 | 1.49 ± 1.2
55 | CO[C@H](C(=O)[C@@H](O)[C@@H](C)O)[C@@H]1Cc2cc3cc(O[C@H]4C[C@@H](O[C@@H]5C[C@@H](O)[C@H](O)[C@@H](C)O5)[C@H](O)[C@@H](C)O4)c(C)c(O)c3c(O)c2C(=O)[C@H]1O[C@H]1C[C@@H](O[C@@H]2C[C@@H](O)[C@@H](O[C@@H]3C[C@](C)(O)[C@H](O)[C@@H](C)O3)[C@@H](C)O2)[C@H](O)[C@@H](C)O1 | -4.64 ± 1.4 | -7.12 ± 0.33 | -7.79 ± 0.54 | -8.14 ± 0.52
